NPSR antag – qHTS Assay for Antagonists of the Neuropeptide S Receptor: cAMP Signal Transduction; Q6W5P4; CHO-NPSR cells, cAMP TR-FRET, antagonist mode; Potency, µM (doses to about 38.3 µM), inactives show top-dose activity change, negative = inhibition, usual class: inhibitors; 220,000 compounds, 1% hits; further: potency means the concentration at half of the fitted maximal effect; nearly all actives have a fitted effect of over 50% in size
Tau fibril ThT – qHTS for Inhibitors of Tau Fibril Formation, Thioflavin T Binding; Microtubule-associated protein tau (Homo sapiens), P10636; recombinant tau K18 P301L, heparin-induced fibrillization, ThT fluorescence; Potency, µM (top dose mostly 57.4 µM), without a hit: top-dose activity, negative = inhibition, actives largely listed as inhibitors; 270,000 compounds, 2.1% hits; further: potency means the concentration at half of the fitted maximal effect; nearly all actives have a fitted effect of over 55% in size
Target sequence (P10636 561-689 P618L limits assumed): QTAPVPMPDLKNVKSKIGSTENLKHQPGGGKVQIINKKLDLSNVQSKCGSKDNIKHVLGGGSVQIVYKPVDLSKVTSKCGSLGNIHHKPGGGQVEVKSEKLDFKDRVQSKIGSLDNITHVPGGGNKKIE
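Heparin-induced (20 uM) aggregation of recombinant human K18 P301L tau, 15 uM unlabeled with 0.24 uM labeled, pH 7 acetate buffer, 6 hr at 37 C with compound. Fibrils quantified by 30 uM ThT fluorescence after 1 hr ambient incubation.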
Tau FP inhib – qHTS for Inhibitors of Tau Fibril Formation, Fluorescence Polarization. AID 1468, 2008. 280,000 compounds, 0.39% hits. K18 P301L tau heparin fibrillization, Alexa594 FP, 6 h. Microtubule-associated protein tau (Homo sapiens), P10636. Potency, µM (titrated, usually from 57.7 µM), without a hit: top-dose activity, negative = inhibition, actives largely listed as inhibitors; further: potency means the concentration at half of the fitted maximal effect; nearly all actives have a fitted effect of over 55% in size
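K18 P301L tau (15 uM unlabeled/0.24 uM Alexa 594-labeled, final) + compound + heparin 20 uM final; 100 mM NaOAc pH 7; 6 hr 37 C; ThT 30 uM final added, 1 hr RT; FP ex 555/em 632 nm.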
Tau fluor cs – Counterscreen qHTS for Inhibitors of Tau Fibril Formation, Fluorescence Polarization. tau K18 P301L (four-repeat tau fragment) Alexa594 fluorescence, heparin fibrillization. Potency, µM (titrated, usually from 57.7 µM), without a hit: top-dose activity change, negative = decrease. 280,000 compounds, 0.93% hits; further: potency means the concentration at half of the fitted maximal effect; nearly all actives have a fitted effect of over 55% in size
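Human K18 P301L tau (15 uM unlabeled plus 0.24 uM Alexa 594-labeled, final) in 100 mM sodium acetate pH 7 was mixed with compound and 20 uM heparin and incubated 6 hr at 37 C.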
PNC inhibitor – High Content Assay for Compounds that inhibit the Assembly of the Perinucleolar Compartment; PC3M PTB-GFP, PNC prevalence imaging, 16 h; hits give low values; activity change (PNC), negative = inhibition, % at 10 µM; 140,000 compounds, 3.1% hits; AID 2417, 2010;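 active means readout at or below -70, meaning at least 70% loss of cells showing the perinucleolar compartment, a nuclear body marking cancer cells; inconclusive means readout between -30 and a set limit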;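 further: plate controls were DMSO wells for no effect and camptothecin positive control wells for full effect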
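Read-out is percentage of cells bearing a perinucleolar compartment, from automated 20x imaging of fixed, Hoechst-stained PC3M PTB-GFP cells. Cells were seeded 4 h, then exposed 16 h to compound (23 nl of library stock) in duplicate plates.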
JMJD2E inh – qHTS Assay for Inhibitors of Human Jumonji Domain Containing 2E (JMJD2E); Potency, µM (highest dose often 57.1 µM), without a hit: at the top dose activity change, negative = inhibition, usual class: inhibitors; Lysine-specific demethylase 4E (Homo sapiens), B2RXH2; 230,000 compounds, 1.6% hits; JMJD2E catalytic domain, FDH-coupled NADH fluorescence (FDH is formaldehyde dehydrogenase);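 further: potency means the concentration at half of the fitted maximal effect; 0% = wells with enzyme and -100% = buffer wells without enzyme; nearly all actives have a fitted effect of over 50% in size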
Target sequence (B2RXH2 1-337 limits assumed): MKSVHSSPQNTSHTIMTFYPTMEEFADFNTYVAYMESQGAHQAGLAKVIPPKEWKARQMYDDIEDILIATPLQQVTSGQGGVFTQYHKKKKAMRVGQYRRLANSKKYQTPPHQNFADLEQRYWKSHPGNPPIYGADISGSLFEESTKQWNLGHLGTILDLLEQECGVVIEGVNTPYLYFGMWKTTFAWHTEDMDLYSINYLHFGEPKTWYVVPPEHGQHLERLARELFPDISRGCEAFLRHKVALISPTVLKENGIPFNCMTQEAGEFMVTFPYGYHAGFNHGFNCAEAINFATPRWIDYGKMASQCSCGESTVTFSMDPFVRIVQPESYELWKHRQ
* marks the source's active call; other numbers are inactive results; ? = inconclusive; · = not tested or not shown; [ ] = dose if it differs, or a comment. Most compounds without a hit are left out; they make up all but 5.1% or so of the library. Unless noted, the call rests on the fitted dose curve; in most records, active means well fitted curve in the direction sought with a large enough effect; inconclusive means small, poorly fitted or top-dose-only effect, or another doubt; inactive means no such curve, though single readings can be large; an effect the other way counts as inactive or inconclusive. Unless noted, on the % scale 0 is the no-effect control and ±100 the full control effect.

SMILES	NPSR antag	Tau fibril ThT	Tau FP inhib	Tau fluor cs	PNC inhibitor	JMJD2E inh
Cc1oc(-c2ccc(Cl)cc2)nc1CS(=O)CC(=O)NCc1ccc(Cl)cc1 (stereo unspecified)	·	-7%	-5%	-16%	·	·
Cc1ccc(CNC(=O)C2CCN(c3ncnc4c3nc3n4CCCCC3)CC2)cc1	·	7%	-4%	4%	·	·
COc1ccc(Cn2c(O)c(C=Nc3ccc(O)cc3)c3ccccc3c2=O)cc1	-57%	?	?	4.5µM*[quencher]	15	-11%
Cc1cc(C)nc(Sc2ccc(/C=C(\C#N)C(=O)Nc3ccccc3)o2)n1	-9%[46.1 µM]	?	-11%	-24%	4	-1%
N#CC1=C(N)SC(N)=C(C#N)C1c1ccnc2ccccc12	-6%[46.1 µM]	28µM*	?	-25%	-14	?
Cc1cccc(OCC(=O)OCc2cc(=O)n3nc(C4CC4)sc3n2)c1	·	-14%	11%	-3%	·	·
Oc1ccc2ccccc2c1N=Nc1ccccn1	7.9µM*	5µM*	4%	?	15	?
CC(C)CC(=O)N1CCN(S(=O)(=O)c2ccc(F)cc2)CC1	5%[46.1 µM]	-3%	-5%	-2%	-119*	-3%
O=C1C(Cl)=C(NS(=O)(=O)c2ccc([N+](=O)[O-])cc2)C(=O)c2ccccc21	?	2µM*	8.9µM*	2.5µM*[quencher]	·	-26%
O=CN1CCN(C2CC(=O)N(c3ccc(Br)cc3)C2=O)CC1 (stereo unspecified)	9%[46.1 µM]	-3%	0%	3%	-86*	-3%
c1ccc(-c2csc(NNC3=NCCCCC3)n2)cc1	-19%[46.1 µM]	25µM*	25µM*	?	-23	-11%
COc1cc(OC)c(C2C=C(c3ccc(C)cc3)Nc3c(C(=O)Nc4ccccc4)cnn32)cc1OC (stereo unspecified)	·	-13%	9%	18µM*[quencher]	·	·
Cc1cc(C)cc(-c2cc3c(c(-c4c(O)c(-c5cc(C)cc(C)c5)cc5c4CCCC5)c2O)CCCC3)c1	·	0%	-3%	-3%	·	3%
O=C(C1CCCN(S(=O)(=O)c2cnc[nH]2)C1)N1CC(=O)N(CCc2ccccc2)C(=O)C1 (stereo unspecified)	10%	-4%	2%	-4%	-119*	-2%
Cc1ccc(C)c(CSc2nnc(C)n3c2cc2sccc23)c1	·	?	-7%	-27%	·	·
CCOc1ccc(-c2[nH]ncc2Oc2ccccc2OC)c(O)c1	-20%[46.1 µM]	?	1%	14µM*[quencher]	40	?
Cc1ccc(O)c(-c2cc(-c3cccc(F)c3)n[nH]2)c1	?	-12%	?	32µM*[quencher]	-17	-8%
CCc1ccc(S(=O)(=O)N2CC(=O)Nc3ccccc32)cc1	-3%[46.1 µM]	-2%	-10%	-14%	31	5%
Cc1sc(NC(=O)c2ccco2)c(C(c2cccnc2)N2CCC(C)CC2)c1C (stereo unspecified)	13µM*	-17%	-5%	-26%	?	?
CCC(C)NC(=O)Cn1c(=O)n(CC2CCC(C(=O)NC)CC2)c(=O)c2sccc21 (stereo unspecified)	·	14%	5%	16%	·	·
CC1(C)C2CCC1(C)C(OCC[N+](C)(C)CC(=O)OC1CCCCC1)C2 (stereo unspecified)	12%[46.1 µM]	-7%	10%	8%	?	2%
CC(C)OC(=O)[C@@H]1CC[C@H](C)[C@@H](CCCC=O)O1	·	3%	-4%	-3%	·	12%
O=C(CSc1nnc(-c2ccncc2)o1)Nc1ccccc1Cl	-20%[46.1 µM]	7%	8%	4%	-90*	-3%
COc1ccc(-c2nc(CSCC(=O)NCCc3ccc(C)cc3)c(C)o2)cc1OC	·	?	-1%	-10%	·	·
CN=c1scc(C)n1/N=C/c1cc(Br)c(O)c(OC)c1	-5%	13µM*	6%	?	·	-9%
SMILES	NPSR antag	Tau fibril ThT	Tau FP inhib	Tau fluor cs	PNC inhibitor	JMJD2E inh
COC(=O)CSc1nnc(CNC(=O)c2cc(OC)c(OC)c(OC)c2)n1C	6%[46.1 µM]	?	-1%	?	?	1%
CCOC(=O)c1ccc(CC(=O)c2ccc(O)c(O)c2O)o1	-5%	16µM*	22µM*	?	·	3.2µM*
COc1ccccc1N=C1SC(C(=O)Nc2cccc(Cl)c2Cl)C(N)=C1C(N)=O (stereo unspecified)	7%[7.67 µM]	25µM*	?	18µM*[quencher]	·	-6%
Cc1ccc(C)c(NC(=O)CCc2c(C)n(C)c3cc(-c4ccccc4C)nn3c2=O)c1	·	-8%	2%	1%	·	·
CC1=CC(=C(C#N)c2nc3ccccc3s2)C=C(C)N1Cc1ccco1	-12%[46.1 µM]	-18%	?	4µM*[quencher]	-1	-3%
COc1ccc(-c2nn(C)c3sc(C(=O)NCCN(C)C)cc23)cc1OC	·	-13%	-1%	-24%	·	·
COCCNC(=O)CCCn1c(SCc2ccccc2Cl)nc2c(sc3ccccc32)c1=O	·	-5%	-11%	-8%	·	·
CCOc1ccc(S(=O)(=O)Nc2cccc(-c3ccc(OCC)nn3)c2)cc1	·	5%	0%	?	·	·
CCc1cccc(NC(=O)CSc2nncn3c2cc2sccc23)c1	·	2%	-15%	-7%	·	·
Oc1ccc(/C=N/Nc2ccc3ccccc3c2)c(O)c1	-13%	18µM*	?	20µM*[quencher]	·	?
Cc1cccc(C(=O)NCC(c2ccc3c(c2)OCO3)N2CCN(c3ccccc3F)CC2)c1 (stereo unspecified)	·	-8%	-1%	-13%	·	·
Cc1ccc(Nc2sc(C(=O)c3ccccc3)c(N)c2S(=O)(=O)c2ccccc2)cc1Cl	·	2%	?	-13%	·	·
O=C(N/N=C/c1ccc(O)c2ncccc12)c1cccc(Br)c1	12%	6.3µM*	14%	?	·	-22%
COc1ccc(NC2=C(NCCO)C(=O)c3ccccc3C2=O)cc1	-31%	13µM*	?	?	?	?
CCc1ccc(NC(=O)CC2C(=O)N(c3ccc(OC)cc3)C(=O)N2Cc2cccs2)cc1 (stereo unspecified)	·	2%	-11%	-20%	·	·
CC1(C)CC(=O)C2=C(C1)N=C1SCCC(=O)N1C2c1ccccc1 (stereo unspecified)	-29%[46.1 µM]	-11%	-7%	0%	?	-3%
Cc1ccc(N2CCN(c3nc4ccc(C)cc4n4nnnc34)CC2)c(C)c1	·	2%	13%	0%	·	·
CCCC(=Nc1ccc(N)cc1)C1=C(O)C(C(=O)OC)C(C)(C)CC1=O (stereo unspecified)	-9%[46.1 µM]	7.9µM*	14µM*	7.1µM*[quencher]	-25	?

Assay outcomes deposited in PubChem by National Center for Advancing Translational Sciences (NCATS).
